Reference: PubChem BioAssay AID504339 (National Center for Advancing Translational Sciences (NCATS), 2011)
Hit rate of the full screen: of about 390,000 compounds, about 17,000 (4.4%) were called active. Inconclusive results (about 8%) are left out. The entries come from a sample that favours actives as a whole. Values without a mark were called inactive. Calls follow the shape of the dose curve; as a rule, active = well fitted inhibition curve with a large enough effect; inconclusive = small, poorly fitted or top-dose-only effect; inactive = no such curve, though single readings can be large or run the other way.
% is scaled to controls: 0 for no effect and ±100 for the full control effect; potency is read from the fitted curve at half-maximal effect.
Also: nearly all actives have a fitted effect of over 50% in size.

These molecules were tested against Lysine-specific demethylase 4A (Homo sapiens) (UniProt O75164) (assay: qHTS Assay for Inhibitors of JMJD2A-Tudor Domain). Conditions: AlphaScreen JMJD2A-Tudor / H3K4me3 peptide binding; series mostly up to 114 µM; activity change, negative = inhibition: at the top concentration.
Sequence of Lysine-specific demethylase 4A (Homo sapiens) (O75164 whole entry, looked up, the tested form may be a part): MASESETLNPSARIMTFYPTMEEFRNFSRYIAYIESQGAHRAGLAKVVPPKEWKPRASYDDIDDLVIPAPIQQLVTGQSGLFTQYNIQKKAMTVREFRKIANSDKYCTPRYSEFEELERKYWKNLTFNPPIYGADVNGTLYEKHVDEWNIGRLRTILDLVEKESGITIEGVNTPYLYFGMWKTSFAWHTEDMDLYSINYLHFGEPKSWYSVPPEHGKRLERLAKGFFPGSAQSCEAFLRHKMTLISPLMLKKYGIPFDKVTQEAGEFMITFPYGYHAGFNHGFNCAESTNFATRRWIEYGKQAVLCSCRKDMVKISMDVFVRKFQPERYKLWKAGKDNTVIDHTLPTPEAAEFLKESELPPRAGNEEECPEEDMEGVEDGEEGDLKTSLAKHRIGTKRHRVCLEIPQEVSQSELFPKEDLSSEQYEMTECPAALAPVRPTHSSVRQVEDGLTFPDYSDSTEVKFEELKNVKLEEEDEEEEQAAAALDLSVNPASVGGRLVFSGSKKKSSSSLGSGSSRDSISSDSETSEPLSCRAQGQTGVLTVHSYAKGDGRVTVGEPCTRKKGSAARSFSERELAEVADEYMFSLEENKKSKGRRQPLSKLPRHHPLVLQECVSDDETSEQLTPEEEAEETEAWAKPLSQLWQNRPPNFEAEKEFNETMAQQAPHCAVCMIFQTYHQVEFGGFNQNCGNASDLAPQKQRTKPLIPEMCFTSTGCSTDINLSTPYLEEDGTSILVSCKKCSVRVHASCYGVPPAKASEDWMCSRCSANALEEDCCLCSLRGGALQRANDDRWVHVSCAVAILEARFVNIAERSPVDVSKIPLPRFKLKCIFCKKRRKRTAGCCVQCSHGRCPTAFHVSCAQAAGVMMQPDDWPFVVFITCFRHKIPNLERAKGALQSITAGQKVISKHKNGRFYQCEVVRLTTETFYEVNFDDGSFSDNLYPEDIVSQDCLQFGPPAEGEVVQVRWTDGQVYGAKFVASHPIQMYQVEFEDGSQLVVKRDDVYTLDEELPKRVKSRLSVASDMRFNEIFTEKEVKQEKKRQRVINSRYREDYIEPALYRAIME
For `CCc1cc2c(cc3c(=O)n(CC(=O)NCCc4ccc(OC)c(OC)c4)ncn32)s1`, the Potency was 89.1 µM (active).
For `COc1cc(/C=C/C(=O)OCC(=O)N2CCOCC2)ccc1OCC#N`, the Potency was 50.1 µM (active).
`COc1ccc(NC(=O)CCNS(=O)(=O)c2ccc3c(c2)CCCC(=O)N3)cc1Cl` was tested, and the “activity change, negative = inhibition” value was 2.27%.
In the case of `Brc1ccccc1CN1CCC(Cc2ccccc2)CC1`, the Potency is reported as 0.794 µM (active).
For `CCC(C)NCCOCCOc1ccc(Br)cc1C` (stereo not drawn), the Potency was 28.2 µM (active).
`O=C(NCc1ccccc1Cl)C1=Cc2cc(Br)ccc2OC1` was tested, and the “activity change, negative = inhibition” value was 1.6%.
`CCOc1ccc(N(C)Cc2cc(=O)oc3ccc(OC)cc23)cc1` was tested, and the Potency was 14.1 µM (active).
With `Oc1c(C(c2ccccn2)N2CCOCC2)ccc2cccnc12` (stereo not drawn) the Potency was 17.8 µM (active).
For `COc1ccc(CCC(=O)NCc2ccc3c(c2)CCN3C(=O)c2ccc(F)cc2)cc1`, the “activity change, negative = inhibition” value was -3.33%.
With `COc1cccc(C(=O)Nc2ccc3oc(-c4ccc5ccccc5c4)nc3c2)c1` the “activity change, negative = inhibition” value was -27.5%.
In the case of `COc1ccc(NC(=O)Cn2c(=O)n(CCC(C)C)c(=O)c3cccnc32)cc1Cl`, the “activity change, negative = inhibition” value is reported as -14.9%.
`COCc1c(N)c(C)nc(Cl)c1C#N` was tested, and the Potency was 11.2 µM (active).
`COc1cccc(NC(=O)c2csnn2)c1` was tested, and the “activity change, negative = inhibition” value was -14.9%.
For `COC(=O)c1c(NC(=O)C(=O)N2CCCCC2)sc2c1CC(C)(C)OC2`, the “activity change, negative = inhibition” value was -1.38%.
In the case of `CCOC(=O)c1cnc(SCC(=O)Nc2ccccc2C(=O)OC)nc1N`, the “activity change, negative = inhibition” value is reported as -14.7%.
In the case of `CCc1ccc(S(=O)(=O)c2nnn3c2nc(NCc2ccccc2OC)c2cc(Cl)ccc23)cc1`, the “activity change, negative = inhibition” value is reported as 2.18%.
In the case of `CCC(C(=O)Nc1cccc(-c2nc3cccnc3s2)c1C)c1ccccc1` (stereo not drawn), the “activity change, negative = inhibition” value is reported as -18.5%.
`COc1cc(Cl)c(NC(=O)C(NS(=O)(=O)c2cccs2)C(C)C)c(OC)c1` (stereo not drawn) was tested, and the “activity change, negative = inhibition” value was -6.62%.
With `CCOc1cc(/C=N/Nc2cc(C)nc3ccc(C)cc23)ccc1O` the “activity change, negative = inhibition” value was -3.74%.
With `COC(=O)CC1Oc2ccccc2-n2cc(-c3ccccc3)nc21` (stereo not drawn) the “activity change, negative = inhibition” value was -2.24%.
With `CC(=O)Nc1ccc(N2C(=O)CC(Sc3nccc(C)n3)C2=O)cc1` (stereo not drawn) the “activity change, negative = inhibition” value was -13.9%.
With `CC1=C(C(N)=O)C(c2ccc3c(c2)OCO3)n2nc(-c3cccc(C)c3)nc2N1` (stereo not drawn) the “activity change, negative = inhibition” value was -10.1%.
In the case of `Cc1ccc(C)c(NC(=O)Cn2ccn(-c3ccc(F)cc3)c(=O)c2=O)c1`, the “activity change, negative = inhibition” value is reported as 0.658%.
Work on `CCn1c(/C=C/c2ccc([N+](=O)[O-])o2)nc2ccccc2c1=O` yielded an activity change, negative = inhibition of -16.8% [at 57.1 µM].
With `CCOC(=O)c1c(NC(=O)/C=C/c2ccc(OC)cc2)sc2c1CCC(C)C2` (stereo not drawn) the “activity change, negative = inhibition” value was 6.21%.
With `COc1cc(C(=O)CCc2ccc3c(c2)OCO3)cc(OC)c1OC` the “activity change, negative = inhibition” value was -1.38%.
`CC(C)(C)NC(=O)CSc1nc(-c2ccc(F)cc2)cc(C(F)(F)F)n1` was tested, and the “activity change, negative = inhibition” value was 11.3%.
In the case of `CC1=C(c2ccc(C)cc2)S(=O)(=O)NC1=NCCCN1CCN(c2cc(C)ccc2C)CC1`, the “activity change, negative = inhibition” value is reported as -18.2%.
In the case of `COCCn1c(SCC(=O)Nc2nc(C)cs2)nnc1C(C)C`, the “activity change, negative = inhibition” value is reported as -6.34%.
With `Cc1ccc(S(=O)(=O)NCc2nc3nc(C)cc(C)n3n2)cc1` the “activity change, negative = inhibition” value was -10.4%.
In the case of `Cc1ccc(N(CC(=O)NCC(C)c2ccccc2)S(=O)(=O)N(C)C)cc1` (stereo not drawn), the “activity change, negative = inhibition” value is reported as -10%.
`Cc1cc(NS(=O)(=O)c2ccc3oc(=O)c4ncn(C)c4c3c2)ccc1Br` was tested, and the “activity change, negative = inhibition” value was 4.17%.
In the case of `CC(=O)N1c2ccc(S(=O)(=O)N(C)CC(=O)N(C)Cc3ccccc3)cc2CC1C` (stereo not drawn), the “activity change, negative = inhibition” value is reported as -10.5%.
`CCCCC(CC(C)O)c1n[nH]c(=S)n1-c1ccccc1` (stereo not drawn) was tested, and the Potency was 28.2 µM (active).
For `CCCCCn1c(CCNC(=O)c2ccc(F)cc2)nc2ccccc21`, the “activity change, negative = inhibition” value was -18.8%.
In the case of `CCn1c(C)c(C)c2cc(C(=O)N3CCN(c4cccc(C)c4C)CC3)ccc21`, the Potency is reported as 31.6 µM (active).
In the case of `COc1cc(OC)c(NC(=O)c2nc(-c3ccncc3)no2)cc1Cl`, the “activity change, negative = inhibition” value is reported as -1.64%.
In the case of `Cc1cc(C)c(NC(=O)CN2C(=O)c3cccnc3Oc3ccc(Cl)cc32)c(C)c1`, the “activity change, negative = inhibition” value is reported as -7.26%.
In the case of `COc1ccc2[nH]cc(CCN3C(=O)c4ccc(C(=O)O)cc4C3=O)c2c1`, the “activity change, negative = inhibition” value is reported as -10.6%.
In the case of `O=C(NCc1ccccc1Cl)c1cccn1-c1nnc(N2CCCCC2)s1`, the “activity change, negative = inhibition” value is reported as -28.2%.
`COc1cc(Br)c(-c2sc(Nc3ccccc3)n[n+]2-c2ccccc2)cc1OC` was tested, and the “activity change, negative = inhibition” value was -35.2%.
`CCOC(=O)C(NC(C)=O)C(=O)Nc1ccc(OC)cc1` (stereo not drawn) was tested, and the “activity change, negative = inhibition” value was -15.2%.
In the case of `Cc1cc(/C=C2\SC(=O)N(C)C2=O)c(C)n1-c1cccc(C(=O)O)c1`, the Potency is reported as 56.2 µM (active).
In the case of `COC(=O)c1cc(NC(=O)c2sc3ccccc3c2Cl)cc(C(=O)OC)c1`, the “activity change, negative = inhibition” value is reported as -8.5%.
With `CCN(CC)c1ccc(C2C(C(N)=O)=C(C)Nc3nc(SCc4ccccc4)nn32)cc1` (stereo not drawn) the “activity change, negative = inhibition” value was -2.39%.
`COc1ccccc1CNC(=O)c1ccc(-n2c(C)cc3c2CCCC3)cc1` was tested, and the “activity change, negative = inhibition” value was -28.7%.
With `COc1ccc(-c2nnc(SCC(=O)Nc3ccccc3C)o2)cc1OC` the Potency was “inactive”.
In the case of `O=C(CN1CCN(Cc2ccc(Cl)cc2)C1=O)NCc1ccc(F)cc1`, the “activity change, negative = inhibition” value is reported as -17%.
